The nature of assay [1]: P-glycoprotein substrates identified in KB-3-1 adenocarcinoma cell line, qHTS therapeutic library screen (AID 1346986). Note: nearly all actives have a fitted effect of over 60% in size.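 Note: potency is the fitted concentration of half-maximal effect; potency is for cytotoxicity meaning loss of cell viability.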 The gist of the method: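 Viability read by CellTiter-Glo after 72 h compound exposure in dose-response of KB-3-1 and KB-8-5-11 (P-gp-high) cells. Hits needed AC50 < 10 uM, >50% maximum response and curve class -1.1 to -2.4. Cherry-picks retested ± tariquidar, including pcDNA/MDR-19 HEK-293 pair.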
In general terms: qHTS replaces the single test concentration by a dilution series.

A short description of assay [2]: P-glycoprotein substrates identified in KB-8-5-11 adenocarcinoma cell line, qHTS therapeutic library screen (AID 1346987). Note: nearly all actives have a fitted effect of over 65% in size. Note: potency is the fitted concentration of half-maximal effect. The gist of the method:
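Compounds are pinned in dose-response onto KB-8-5-11 cells (500 cells/well, colchicine-free medium) and left 72 h at 37 degree C. CellTiter-Glo luminescence then yields AC50 values.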

The nature of assay [3]: NS1 protein of Zika virus - qHTS assay to identify small molecule inhibitors in human HEK 293 cells (AID 1347053). Note: nearly all actives have a fitted effect of over 55% in size. Note: potency is the fitted concentration of half-maximal effect. A digest of the protocol:
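Read-out is a two-antibody TR-FRET for ZIKV NS1, normalized between uninfected cells and infected cells. Compound added 1 h before MR766 infection at MOI 0.5; human HEK 293 cells incubated 24 h, 37 C.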

A short description of assay [4]: qHTS of pediatric cancer cell lines to identify multiple opportunities for drug repurposing: Primary screen for TC32 cells (AID 1347089). Note: nearly all actives have a fitted effect of over 60% in size. Note: potency is the fitted concentration of half-maximal effect. The gist of the method:
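A viability screen of TC32 cells was run over 48 h, with primary MIPE doses spanning 0.78 nM–46 µM and NPC doses 0.59 nM–46 µM. ATP luminescence (CellTiter-Glo) served as the read-out.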

A short description of assay [5]: qHTS of pediatric cancer cell lines to identify multiple opportunities for drug repurposing: Primary screen for SJ-GBM2 cells (AID 1347091). Note: potency is the fitted concentration of half-maximal effect. A digest of the protocol:
(§1)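 Cell viability, CellTiter-Glo luminescence; 500-1,000 cells/well, 8- or 11-point titration, 48 h compound exposure at 37 degrees C, 5% CO2. Controls: DMSO neutral, bortezomib 2.3 µM final as positive.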

Assay [6] in a line: qHTS of pediatric cancer cell lines to identify multiple opportunities for drug repurposing: Primary screen for SK-N-MC cells (AID 1347093). Note: potency is the fitted concentration of half-maximal effect. The gist of the method:
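Metabolically active cells were quantified by ATP-dependent luminescence (CellTiter-Glo, 15 min at room temperature) following 48 h treatment. Cells had been plated at 500-1,000 per well and settled for 5 h beforehand.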

Assay [7] can be described thus: qHTS of pediatric cancer cell lines to identify multiple opportunities for drug repurposing: Primary screen for BT-37 cells (AID 1347094). Note: potency is the fitted concentration of half-maximal effect. A digest of the protocol: (§2)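 ATP-based luminescence (CellTiter-Glo) quantifies viability after a 48-hour exposure. Compounds are dosed across 8 or 11 final concentrations; DMSO and 2.3 µM bortezomib serve as controls.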
Assay [8] in a line: qHTS of pediatric cancer cell lines to identify multiple opportunities for drug repurposing: Primary screen for NB-EBc1 cells (AID 1347095). Note: potency is the fitted concentration of half-maximal effect. The gist of the method: as §2
Assay [9] can be described thus: qHTS of pediatric cancer cell lines to identify multiple opportunities for drug repurposing: Primary screen for DAOY cells (AID 1347090). Note: nearly all actives have a fitted effect of over 55% in size. Note: potency is the fitted concentration of half-maximal effect. The gist of the method:
as §1

Assay [10] is described as follows: qHTS of pediatric cancer cell lines to identify multiple opportunities for drug repurposing: Primary screen for A673 cells (AID 1347092). Note: nearly all actives have a fitted effect of over 45% in size. Note: potency is the fitted concentration of half-maximal effect. The gist of the method:
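Titration-based qHTS on A673 cells: MIPE compounds spanned 11 points (0.78 nM to 46 µM final), NPC compounds 8 points (0.59 nM to 46 µM final). Viability after 48 h was measured by ATP luminescence.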

Assay [11] is described as follows: Identifying Small Molecule Inhibitors of Pancreatic Cancer Stem Cells (Panc1, Adherent) (AID 1259362).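 Note: compound exposure lasted 48 h before the viability read.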 Conditions: Potency: viability. A digest of the protocol: (§3)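 Cytotoxicity read by CellTiter-Glo luminescence after 48 h compound exposure at 37C; percent activity scaled between DMSO-treated cells and cell-free wells. Spheroid formats used cells pre-formed 14 days in stem cell media on hydrogel.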

Assay [12] in a line: Identifying Small Molecule Inhibitors of Pancreatic Cancer Stem Cells (A278, Adherent) (AID 1259361). Note: nearly all actives have a fitted effect of over 35% in size. The gist of the method: as §3

Several values for one entry are separate records, joined by “and”; a condition that tells them apart may be missing. Equal entries are not always repeated. Records with an inconclusive call do not appear. The source holds several records for some structures; these can differ, active in one and inactive in another. Activity calls are given as the source filed them. Calls come from the whole dose curve; as a rule, active = well fitted curve in the direction sought with a large enough effect; inconclusive = small, poorly fitted or top-dose-only effect, or another doubt; inactive = no such curve, though single readings can be large; an effect the other way counts as inactive or inconclusive.

Consider `CN(C)c1nc(Cc2ccc(NC(=O)c3ccc4ccccc4c3)cc2)nc(Cl)c1CC(=O)O`, for which the Potency result in assay [1], in [2], in assay [3], in assay [4], in assay [5] and in assay [6] was “inactive” in each case. Moreover, the Potency result in assay [7] and in [8] was “inactive” each time.
Take `O=C(O)C1(Cc2cccc(Nc3nccs3)n2)CCC(Oc2cccc(Cl)c2F)CC1` (stereo not drawn): the Potency in [1] is 517 nM (active); in [2], 411 nM (active); in [6], 1660 nM (active). Moreover, the Potency result in assay [3] was “inactive”.
As for `CC(O)C1C(=O)N2C(C(=O)O)=C(SC3CNC(C(=O)N(C)C)C3)C(C)C12` (stereo not drawn), the Potency entry in [1], in assay [2], in [3], in assay [4], in assay [9] and in [5] was “inactive” each time. In addition, the Potency entry in assay [10], in assay [6], in [7] and in assay [8] was “inactive” throughout.
For the compound `CN(C1CCc2c(c3ccccc3n2CC(=O)O)C1)S(=O)(=O)c1ccc(F)cc1` (stereo not drawn), the Potency entry in [1], in [2] and in [3] was “inactive” each time. In addition, the Potency in [9] is 5900 nM (active).
For the compound `CC1(O)CC(c2nc(-c3ccc4ccc(-c5ccccc5)nc4c3)c3c(N)nccn23)C1` (stereo not drawn), the Potency was 6510 nM (active) in assay [1]; 14.8 µM (active) and 9.2 µM (active) in assay [2]; 10500 nM (active) in assay [5]; 23500 nM (active) in assay [10]; 41.8 nM (active) in [6]; 19300 nM (active) in assay [7]. In addition, the Potency in [8] was 662 nM (active).
Take `CC(C)(O)c1cc2nc(-c3cnc(N)nc3)nc(N3CCOCC3)c2s1`: the Potency in assay [1] is 411 nM (active); in [2], 105 nM (active) and 517 nM (active); in assay [4], 466 nM (active); in assay [9], 148 nM (active); in assay [5], 235 nM (active); in [10], 372 nM (active). In addition, the Potency in assay [6] is 11.8 nM (active); in [7], 769 nM (active); in assay [8], 93.5 nM (active).
`O=C(O)CCCc1c[nH]c2ccccc12`: the Potency result in [1], in [2], in assay [3], in [4], in [9] and in assay [5] was “inactive” each time. The Potency entry in [6] was “inactive”. In addition, the Potency in [8] is 18700 nM (active).
For the compound `CN(C)CC(C)(C)CNc1nn2c(-c3ccccc3)nnc2cc1C1CCC1`, the Potency result in assay [1], in [2] and in [3] was “inactive” each time. Also, the Potency was 18600 nM (active) in assay [4]; 1180 nM (active) in assay [5]; 743 nM (active) in [10]; 469 nM (active) in [6]; 863 nM (active) in assay [7]; 264 nM (active) in assay [8].
As to `CCCn1c(=O)c2[nH]c(-c3cnn(Cc4cccc(C(F)(F)F)c4)c3)nc2n(CC)c1=O`, the Potency entry in assay [1], in [2], in assay [3], in assay [4] and in assay [9] was “inactive” each time.
As to `C=CC(=O)Nc1cccc(Oc2nc(Nc3ccc(N4CCN(C)CC4)cc3OC)ncc2Cl)c1`, in assay [11], the Potency result was “inactive”. For the same compound, the Potency entry in assay [2] is “inactive and 20.6 µM (active)”; in assay [3], 33200 nM (active); in [9] it was 37.2 nM (active); in [7], 27300 nM (active); in assay [8], 2350 nM (active).
Consider `O=C(c1cncc(Br)c1)N1CCC(N2CCCC2)CC1`, for which the Potency entry in [1], in assay [2], in assay [4], in assay [9], in [10] and in assay [6] was “inactive” in each case.
As for `CN1c2cc(O)c(N=NC(N)=O)cc2CC1S(=O)(=O)O` (stereo not drawn), the Potency entry in assay [1], in assay [2], in assay [3], in assay [4], in [9] and in assay [5] was “inactive” throughout. In addition, the Potency result in assay [10] and in assay [8] was “inactive” each time.
For `Nc1nc(NCCNc2ncc(-n3ccnc3)c(-c3ccc(Cl)cc3Cl)n2)ccc1[N+](=O)[O-]`, the Potency entry in [1], in assay [2], in [3] and in [4] was “inactive” each time. The Potency in assay [9] is 14800 nM (active); in assay [5] it was 4690 nM (active); in [8], 13200 nM (active).
For the compound `CCNC(=O)Nc1ccc2ncc(Nc3ccc(C)cc3)nc2n1`, the Potency result in assay [1], in [2] and in assay [3] was “inactive” throughout. In addition, the Potency in assay [4] was 1860 nM (active); in assay [9], 37.2 nM (active); in assay [6], 5.3 nM (active); in assay [7] it was 24300 nM (active); in [8], 18700 nM (active).
On to `Cc1ccc(CN2CCNCC2)cc1NC(=O)CNc1ccc(F)c(F)c1`, for which the Potency entry in assay [1], in [2], in assay [3], in [4], in assay [9] and in assay [10] was “inactive” throughout. Besides, the Potency result in assay [6] and in assay [8] was “inactive” throughout.
As for `CS(=O)(=O)c1ccc(-c2cnc(N)c(C(=O)Nc3ccccc3)n2)cc1`, the Potency result in assay [1], in [3], in assay [4], in [9] and in [7] was “inactive” each time. The Potency in [5] was 5900 nM (active); in assay [6], 4180 nM (active).
Consider `Cc1ccc(S(=O)(=O)Nc2cc(Cl)ccc2C(=O)Nc2nc(-c3ccccc3)cs2)cc1`, for which the IC50 (viability decrease) in assay [12] was 3720 nM (active). Further, the Potency result in assay [4] is “inactive”. Besides, the Potency in assay [9] was 11800 nM (active); in [6] it was 7430 nM (active); in assay [7], 17200 nM (active); in [8], 7430 nM (active).
As to `CCCCOc1c(C(=O)c2c(F)cc(C)cc2F)cnc2n[nH]cc12`, the Potency entry in assay [1] is “inactive and 3.66 µM (active)”; in assay [9], 11800 nM (active); in assay [5] it was 1180 nM (active); in assay [6] it was 1660 nM (active); in [8] it was 2350 nM (active). In addition, the Potency entry in assay [2], in assay [3] and in assay [4] was “inactive” each time.

For the origin of these results see PubChem BioAssay (NCATS).
